Data: PubChem BioAssay (NCI)
About 79,000 compounds went through this panel and 15% of them were active in at least one assay; those are over-represented in the sample as a whole. The source made the active and inactive calls. Rule as the data show it: active = growth inhibition above about 70%; inactive = the rest. Where a SMILES comes first, the peptide text is derived from it. The star is where a group is joined. Cbz = O=C(OCc1ccccc1)*

Test: NCI Yeast Anticancer Drug Screen. Data for the rad50 strain (AID 155);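 also: 0% = growth of vehicle-only cultures of the same strain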
Details: S. cerevisiae rad50 strain growth inhibition; at 50.0 µM; stronger effect = higher value
Procedure, shortened: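 Vehicle-treated cultures provide the reference for the growth inhibition reported for compound-exposed, repair-deficient yeast.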

Compound | growth inhibition
Cc1cc(C)nc(N)n1 | 0.25% (inactive)
CC(NC(=O)NC(C)(C)C)NC(=O)C(N)CC(=O)O (stereo not given) | -51.8% (inactive)
COC1Cc2c(C)c(OC(C)=O)c3cccnc3c2O1 (stereo not given) | 18.6% (inactive)
CCOC(=O)/C(C#N)=N\Nc1ccccc1 | -15.5% (inactive)
CCCC(C)c1ccc(OCc2ccc(C)cc2)cc1 (stereo not given) | 1.6% (inactive)
O=C1CSC(/C(=C\c2ccc(Cl)cc2)c2nc3ccccc3[nH]2)=N1 | 11.3% (inactive)
Cc1ccc(NC(=O)COc2ccc(Cl)cc2)c(C)c1 | 2.9% (inactive)
CCCCCCCCCCCCSc1nc2c([nH]1)c(=O)n(C)c(=S)n2C | -24.1% (inactive)
CC(=O)CCC(=O)c1ccoc1 | 9.05% (inactive)
O=S(O)CCCCSSCC(O)CO (stereo not given) | 22.5% (inactive)
Cc1c(Cl)cc(C(C)(C)C)c(O)c1Cc1c(C)c(Cl)cc(C(C)(C)C)c1O | 19.4% (inactive)
COc1ccc(-c2cc(N3CCN(c4ccccc4)CC3)c(C#N)c(=O)o2)cc1 | 25.1% (inactive)
CC(=O)CCCC(CC(C)O)[Si](C)(C)C (stereo not given) | -43.6% (inactive)
COC(=O)C1(CC(=O)c2cccs2)NC(=S)NC(=O)C1C#N (stereo not given) | 9.4% (inactive)
CCCCCCCCCCOc1ccc(OCCCCCCCCC)cc1 | 15.5% (inactive)
c1ccc(-c2cc[c]([Sn]([c]3ccccc3)([c]3ccccc3)[c]3ccccc3)cc2)cc1 | 95.2% (active)
N#Cc1c[nH]c2cccc([N+](=O)[O-])c12 (tested in a mixture with another compound) | 7.95% (inactive)
O=c1[nH]cnc2c1cnn2Cc1ccccc1 | 4.1% (inactive)
NC(=O)/C(=N/O)c1ccccc1 | -1.85% (inactive)
CCOC(=O)C(NC(=O)c1ccccc1)(N1CCOCC1)C(F)(F)F (stereo not given) | 25.3% (inactive)

Compound | growth inhibition
CC1(C)CC(=O)C(C(CCC2CCCCC2=O)C2C(=O)CC(C)(C)CC2=O)C(=O)C1 (stereo not given) | 38.5% (inactive)
c1ccc2c(c1)oc1cc3c(cc12)n1nnnc1c1cccn31 | 9% (inactive)
CCCCCCCCCCCC(=O)NC(=S)Nc1ccc(C)c(C)c1 | 8.65% (inactive)
O=C(NNC1=NCCCCN1)Nc1ccc(Cl)cc1 | 20.9% (inactive)
Cc1ccc(S(=O)(=O)OCC(F)(F)C(F)(F)C(F)(F)CO)cc1 | 19.1% (inactive)
CCOC(=O)CCC1(C(=O)OC)C(=O)CCCCCCCC1C(=O)OC (stereo not given) | -1.85% (inactive)
Cc1ccc(Nc2ccc(Nc3ccc(C)cc3)c3c2C(=O)c2ccccc2C3=O)cc1 | -1.05% (inactive)
CCSCCOC(=S)Nc1ccccc1 | -6.25% (inactive)
CCC(=N\NC(=S)NC)/C(C)=N\NC(=S)NC | -8.3% (inactive)
O=C(O)c1c(Br)c(Br)c(Br)c(Br)c1C(=O)Nc1ccc(Cl)c(Cl)c1 | -1.05% (inactive)
CC1=NNC(=O)C1 | 4.65% (inactive)
CCOC(=O)CCC(NC(=O)OCc1ccccc1)C(=O)NC(CCC(=O)OCC)C(=O)OCC (stereo not given) (Cbz-Glu(OEt)-Glu(OEt)-OEt; configuration not given here) | 17.9% (inactive)
CCc1cc(Cc2cc(CC)c(NC(=O)C(=O)CC(=O)c3sc(-c4cccnc4)nc3C)c(CC)c2)cc(CC)c1NC(=O)C(=O)CC(=O)c1sc(-c2cccnc2)nc1C | -26.8% (inactive)
CCc1cc(CSc2ccc(Cl)cc2)ccc1N | 98.5% (active)
COc1cc(C(=O)N2C[C@H](O)C[C@H]2C(=O)O)cc(OC)c1OC | -18.4% (inactive)
COc1ccccc1NC(=S)N/N=C/c1ccccn1 | -16.6% (inactive)
CC(Oc1cc(Cl)c(Cl)cc1Cl)C(=O)NC(Cc1ccccc1)C(=O)O (stereo not given) | 8.5% (inactive)
CC(C)=CC1C[C@H](C2CC=C3C2(C)CCC2[C@@]3(C)C(=O)CC3[C@]2(C)C=CC(=O)[C@]3(C)CO)CO1 (stereo not given in full) | 77.8% (active)
O=C1CSCCO1 | -7.3% (inactive)
CNC(=O)OCc1nc(SC(C)C)n(C)c1COC(=O)NC | -16% (inactive)

Test: NCI Yeast Anticancer Drug Screen. Data for the mec2-1 strain (AID 157)
Details: S. cerevisiae mec2-1 strain, at 50.0 µM, stronger effect = higher value
Procedure, shortened: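 Growth inhibition is read against vehicle-treated controls after compound exposure of the mec2-1 yeast strain, which is defective in DNA damage repair or cell cycle control.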

Compound | growth inhibition
Cc1cc(C)nc(N)n1 | 0.35% (inactive)
CC(NC(=O)NC(C)(C)C)NC(=O)C(N)CC(=O)O (stereo not given) | -20.1% (inactive)
COC1Cc2c(C)c(OC(C)=O)c3cccnc3c2O1 (stereo not given) | -17.4% (inactive)
CCOC(=O)/C(C#N)=N\Nc1ccccc1 | 14.6% (inactive)
CCCC(C)c1ccc(OCc2ccc(C)cc2)cc1 (stereo not given) | -4.25% (inactive)
O=C1CSC(/C(=C\c2ccc(Cl)cc2)c2nc3ccccc3[nH]2)=N1 | 11.2% (inactive)
Cc1ccc(NC(=O)COc2ccc(Cl)cc2)c(C)c1 | 11% (inactive)
CCCCCCCCCCCCSc1nc2c([nH]1)c(=O)n(C)c(=S)n2C | 0.75% (inactive)
CC(=O)CCC(=O)c1ccoc1 | -4.2% (inactive)
O=S(O)CCCCSSCC(O)CO (stereo not given) | 9.65% (inactive)
Cc1c(Cl)cc(C(C)(C)C)c(O)c1Cc1c(C)c(Cl)cc(C(C)(C)C)c1O | -8.3% (inactive)
COc1ccc(-c2cc(N3CCN(c4ccccc4)CC3)c(C#N)c(=O)o2)cc1 | 3.3% (inactive)
CC(=O)CCCC(CC(C)O)[Si](C)(C)C (stereo not given) | -19.4% (inactive)
COC(=O)C1(CC(=O)c2cccs2)NC(=S)NC(=O)C1C#N (stereo not given) | 3.55% (inactive)
CCCCCCCCCCOc1ccc(OCCCCCCCCC)cc1 | -15.8% (inactive)
c1ccc(-c2cc[c]([Sn]([c]3ccccc3)([c]3ccccc3)[c]3ccccc3)cc2)cc1 | 98.5% (active)
N#Cc1c[nH]c2cccc([N+](=O)[O-])c12 (tested in a mixture with another compound) | -10.9% (inactive)
O=c1[nH]cnc2c1cnn2Cc1ccccc1 | -4.85% (inactive)
NC(=O)/C(=N/O)c1ccccc1 | 13.2% (inactive)
CCOC(=O)C(NC(=O)c1ccccc1)(N1CCOCC1)C(F)(F)F (stereo not given) | -20.1% (inactive)

Compound | growth inhibition
CC1(C)CC(=O)C(C(CCC2CCCCC2=O)C2C(=O)CC(C)(C)CC2=O)C(=O)C1 (stereo not given) | 7.95% (inactive)
c1ccc2c(c1)oc1cc3c(cc12)n1nnnc1c1cccn31 | -1.25% (inactive)
CCCCCCCCCCCC(=O)NC(=S)Nc1ccc(C)c(C)c1 | 58.2% (inactive)
O=C(NNC1=NCCCCN1)Nc1ccc(Cl)cc1 | 6.8% (inactive)
Cc1ccc(S(=O)(=O)OCC(F)(F)C(F)(F)C(F)(F)CO)cc1 | 3.3% (inactive)
CCOC(=O)CCC1(C(=O)OC)C(=O)CCCCCCCC1C(=O)OC (stereo not given) | -5.65% (inactive)
Cc1ccc(Nc2ccc(Nc3ccc(C)cc3)c3c2C(=O)c2ccccc2C3=O)cc1 | -16.9% (inactive)
CCSCCOC(=S)Nc1ccccc1 | -8.05% (inactive)
CCC(=N\NC(=S)NC)/C(C)=N\NC(=S)NC | -6.4% (inactive)
O=C(O)c1c(Br)c(Br)c(Br)c(Br)c1C(=O)Nc1ccc(Cl)c(Cl)c1 | 5.15% (inactive)
CC1=NNC(=O)C1 | -0.4% (inactive)
CCOC(=O)CCC(NC(=O)OCc1ccccc1)C(=O)NC(CCC(=O)OCC)C(=O)OCC (stereo not given) (Cbz-Glu(OEt)-Glu(OEt)-OEt; configuration not given here) | 3.15% (inactive)
CCc1cc(Cc2cc(CC)c(NC(=O)C(=O)CC(=O)c3sc(-c4cccnc4)nc3C)c(CC)c2)cc(CC)c1NC(=O)C(=O)CC(=O)c1sc(-c2cccnc2)nc1C | -26.9% (inactive)
CCc1cc(CSc2ccc(Cl)cc2)ccc1N | 99% (active)
COc1cc(C(=O)N2C[C@H](O)C[C@H]2C(=O)O)cc(OC)c1OC | -15.9% (inactive)
COc1ccccc1NC(=S)N/N=C/c1ccccn1 | 15.9% (inactive)
CC(Oc1cc(Cl)c(Cl)cc1Cl)C(=O)NC(Cc1ccccc1)C(=O)O (stereo not given) | 9.45% (inactive)
CC(C)=CC1C[C@H](C2CC=C3C2(C)CCC2[C@@]3(C)C(=O)CC3[C@]2(C)C=CC(=O)[C@]3(C)CO)CO1 (stereo not given in full) | 78.9% (active)
O=C1CSCCO1 | -27.4% (inactive)
CNC(=O)OCc1nc(SC(C)C)n(C)c1COC(=O)NC | -10.3% (inactive)
